# Experimental data reported in article PMC4336329 (PLoS ONE, 2015).
# In all, about 310,000 compounds went through this assay and about 14,000 (4.5%) showed an effect of 50% or more. The effect is printed as a negative number. This excerpt belongs to a sample that is enriched for strong results.
# Target: human ether-à-go-go-related gene (hERG) potassium channel (human, UniProt Q12809)
# Experiment: primary screen, population patch clamp on CHO cells stably expressing hERG; higher = less effect of the substance
# 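Further: peak tail current of the secondary pulse compared with the same well before compound.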
# Chain of human ether-à-go-go-related gene (hERG) potassium channel (Q12809 whole entry, looked up): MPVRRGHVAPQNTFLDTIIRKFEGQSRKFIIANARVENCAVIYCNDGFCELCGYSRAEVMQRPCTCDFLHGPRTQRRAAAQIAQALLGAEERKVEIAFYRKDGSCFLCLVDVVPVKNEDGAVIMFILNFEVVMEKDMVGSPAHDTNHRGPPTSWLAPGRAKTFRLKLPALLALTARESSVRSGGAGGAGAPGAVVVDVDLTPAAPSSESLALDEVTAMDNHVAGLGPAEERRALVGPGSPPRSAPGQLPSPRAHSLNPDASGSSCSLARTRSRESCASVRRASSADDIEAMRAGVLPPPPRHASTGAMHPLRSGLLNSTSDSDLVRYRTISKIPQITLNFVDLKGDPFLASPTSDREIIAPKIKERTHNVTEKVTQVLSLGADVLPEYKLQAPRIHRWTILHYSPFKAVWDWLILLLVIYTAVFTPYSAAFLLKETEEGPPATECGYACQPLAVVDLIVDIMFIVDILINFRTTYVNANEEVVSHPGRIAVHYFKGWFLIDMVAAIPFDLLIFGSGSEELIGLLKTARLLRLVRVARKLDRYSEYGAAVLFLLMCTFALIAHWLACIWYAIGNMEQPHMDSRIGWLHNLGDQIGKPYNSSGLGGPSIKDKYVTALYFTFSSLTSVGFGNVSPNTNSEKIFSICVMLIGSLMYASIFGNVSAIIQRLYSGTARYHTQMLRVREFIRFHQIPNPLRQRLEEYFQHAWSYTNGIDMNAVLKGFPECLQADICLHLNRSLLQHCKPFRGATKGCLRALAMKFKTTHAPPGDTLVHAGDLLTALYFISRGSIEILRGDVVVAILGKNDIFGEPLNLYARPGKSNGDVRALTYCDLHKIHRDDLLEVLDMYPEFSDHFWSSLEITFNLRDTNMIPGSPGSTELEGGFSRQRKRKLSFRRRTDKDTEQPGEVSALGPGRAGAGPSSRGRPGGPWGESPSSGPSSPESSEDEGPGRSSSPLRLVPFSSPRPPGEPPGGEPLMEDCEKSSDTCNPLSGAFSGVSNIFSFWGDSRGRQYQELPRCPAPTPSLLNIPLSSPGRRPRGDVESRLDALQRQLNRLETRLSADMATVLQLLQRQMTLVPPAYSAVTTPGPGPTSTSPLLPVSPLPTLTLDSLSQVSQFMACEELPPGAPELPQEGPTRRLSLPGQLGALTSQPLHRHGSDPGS
row,Compound,"hERG current change (%, negative = inhibition) at 10uM"
1,CN1CCN(C(=O)C2=C[C@@H](c3ccc(C(F)(F)F)cc3)C[C@@H](OCc3ccc(CO)cc3)O2)CC1,-52.6%
2,CCOc1ccccc1NC(=O)C(OC(=O)C1CC1)c1ccccc1 (stereo not drawn),-10.3%
3,O=C(Cn1ncn2c(cc3ccccc32)c1=O)NCCC1=CCCCC1,7.76%
4,CN(C)CCN(Cc1ccc(Cl)cc1)c1ccccn1.Cl,-74.4%
5,O=C(Nc1cccc(C(F)(F)F)c1)C(SCCO)c1ccccc1 (stereo not drawn),-4.8%
6,COc1ccc(CN2CCN(Cc3ccco3)CC2)c(OC)c1.O=C(O)C(=O)O,-46.4%
7,C[C@H]1CN=C(N(C)C)N1CCc1ccccc1,6.72%
8,COc1ccc(-c2noc(CCC(=O)N3CCN(Cc4ccccc4)CC3)n2)cc1,-32.8%
9,CCCn1c(=O)c2c(nc3n2CCCN3CCc2ccc(OC)c(OC)c2)n(C)c1=O,-23.7%
10,COc1ccc(C(=O)C2CCCN(C(=O)c3cccnc3OC)C2)cc1F (stereo not drawn),-4.56%
11,CCOc1cc(-c2nc3ccccn3c2NCC2CCCO2)ccc1O (stereo not drawn),-64.7%
12,CCN(c1ccccc1)S(=O)(=O)c1ccc(Oc2ccc(C(C)=O)cc2OC)nc1,-26.2%
13,CCc1nnc(SCc2ccc(OC(C)C)cc2)n1N,9.36%
14,COc1ccc(-c2noc(C(=O)NCc3ccccc3Cl)n2)cc1OC,0.607%
15,CC1CCN(CC(=O)Nc2nccs2)CC1,13.6%
16,CC(C)Oc1ccc(/C(O)=C2/C(=O)C(=O)N(CCN3CCOCC3)C2c2ccccc2)cc1 (stereo not drawn),13.6%
17,CCOC(=O)CNc1c(-c2ccc(OC)cc2)nc2ccc(Cl)cn12,-73.5%
18,COC(=O)c1ccc(CN2CCC(CO)(CCOc3ccccc3)CC2)cc1,-80.1%
19,O=C(CCC(=O)NNC(=O)COc1ccc(Br)cc1)NCc1ccccc1,19.6%
20,COc1cc(/C=C2/SC(=S)NC2=O)ccc1OS(=O)(=O)c1ccc(C)cc1,39.8%
21,Cc1[nH]c2ccc(OC(F)(F)F)cc2c1CCNCc1ccc(Cl)cc1.O=C(O)C(=O)O,-34.5%
22,Cc1n[nH]c(=S)n1-c1cccc(Cl)c1,19.7%
23,COc1ccccc1OCC(O)CN1CCN(C(=O)c2ccccc2)CC1.Cl (stereo not drawn),1.39%
24,Cl.OC1(c2ccc(F)cc2)CCN(Cc2ccccc2)C1 (stereo not drawn),-15.1%
25,O=C(CSC1CS(=O)(=O)c2cc([N+](=O)[O-])ccc21)NNC(=O)c1ccc(Cl)cc1 (stereo not drawn),-74%
26,CC(CCc1ccccc1)NC(=O)CNC(=O)N1CC(=O)Nc2ccccc21 (stereo not drawn),-2.77%
27,O=C(NC1CCN(Cc2ccccc2)CC1)C1CCN(S(=O)(=O)c2ccccc2)CC1,-28.8%

row,Compound,"hERG current change (%, negative = inhibition) at 10uM"
1,Cc1cc(C)cc(NC(=O)N2CCC(NC(=O)c3ccc(F)cc3)CC2)c1,-35.5%
2,O=C(NC(=S)Nc1ccccc1Br)c1ccc2c(c1)OCO2,-56.4%
3,O=C(NCCNc1ccc(Cl)cc1[N+](=O)[O-])c1ccccc1F,3.81%
4,CCOC(=O)N1CCN(C(=O)Cn2nc(C)n3nc(-c4ccc(OC)cc4)cc3c2=O)CC1,13.4%
5,CCn1c(-c2csc(C(C)C)c2)n[nH]c1=S,37.1%
6,COc1ccc(S(=O)(=O)NC(C)C(=O)O)cc1 (stereo not drawn),1.62%
7,COc1ccc(N2CCC(CNC(=O)Nc3ccc(Cl)cc3)C2)cc1 (stereo not drawn),11.5%
8,COc1ccccc1Oc1ccc(S(=O)(=O)N2CCN(C)CC2)cc1,-1.98%
9,CCOC(=O)C1(CCOc2ccccc2)CCN(Cc2cc(OC)c(O)c(OC)c2)CC1,-77.6%
10,Cc1cc(C)nc(N2Cc3ccccc3C2=N)n1,-56%
11,CCOC(=O)N1CCC(N2Cc3cccc(C(=O)Nc4cccc(F)c4)c3C2=O)CC1,-72.1%
12,CCN(Cc1ccccc1)c1ccc(/C=N/NS(=O)(=O)c2cccc([N+](=O)[O-])c2)cc1,10.3%
13,O=C(NCCc1c[nH]c2ccccc12)/C(=C\c1cccnc1)NC(=O)c1cccs1,-17%
14,Cc1nn2c(NCCN(C)C)c3c(nc2c1-c1ccccc1)CCC3,-26.7%
15,COc1ccc(-n2cccc2/C=C/[N+](=O)[O-])cc1,-50.4%
16,CCOC(=O)c1sc2ncnc(N3CCN(C(=O)OCC)CC3)c2c1C,-53.4%
17,CC(Oc1ccc(F)cc1)C(=O)N(CCC1=CCCCC1)c1c(N)n(Cc2ccccc2)c(=O)[nH]c1=O (stereo not drawn),-52%
18,COc1ccccc1CN=c1c([N+](=O)[O-])nn(-c2ccc3c(c2)OCCO3)n1O,-7.21%
19,CC1=NN(c2ccccc2)C(=O)C1C(=O)c1cc([N+](=O)[O-])cc([N+](=O)[O-])c1 (stereo not drawn),2%
20,CCOC(=O)N1CCN(c2c(N3CCN(c4cccc(C(F)(F)F)c4)CC3)c(=O)c2=O)CC1,-46.4%
21,COC(=O)C1=C(C)N(Cc2ccccc2)C(=NCc2cc(OC)c(OC)c(OC)c2)N[C@H]1c1ccccc1,-27.8%
22,O=C(CN1C(=O)C(c2ccc(F)cc2)=NC12CCCC2)Nc1ccc(F)cc1,-5.39%
23,O=C(NCc1ccccc1F)C1CCCN(S(=O)(=O)c2ccc(-n3cnnn3)cc2)C1 (stereo not drawn),-1.94%
24,CN(C)S(=O)(=O)c1ccc(Cl)c(NC(=O)CN2CCc3ccccc3C2)c1,-12.7%
25,CC(=O)NCCc1nc2cc(NC(=O)c3ccc(F)cc3)ccc2n1C,9.6%
26,CN(C)CCCN(Cc1ccccc1)C(=S)Nc1ccc(F)c(Cl)c1,-24.3%
27,CN(CCC#N)C(=O)COC(=O)c1ccccc1C(=O)c1ccc(Cl)c([N+](=O)[O-])c1,-0.749%
